Screening data (PubChem BioAssay)
proKLK7 act: proKLK7 (human) activation, primary screen. P49862. purified proKLK7, EDANS-DABCYL substrate fluorescence; 100% is mature enzyme control, 0% vehicle. activation, % at 7 µM. 370,000 tested, 0.9% active. AID 652039;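 active means activation above the mean of all tested compounds plus 3 SD, computed per campaign excluding outliers beyond control limits, cut at about 13% in these data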
NR3A LBD binder: modulates the human NR3A ligand-binding domain; NR3A LBD differential scanning fluorimetry, Tm shift; 0% = protein alone, 100% = glycine-bound protein; AID 1259313; 340,000 tested, 2.5% active; Tm shift relative to glycine control, % at 25 µM;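 active means melting temperature shift of at least 10% of the positive control shift, at one fixed dose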
FAS-TE inh: FAS thioesterase (human) inhibition | inhibition, % at 15 µM | recombinant FAS-TE, OMFH fluorogenic substrate, fluorescence endpoint | P49327 | 360,000 tested, 0.67% active;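 active means compounds whose normalised, plate-corrected inhibition of enzyme fluorescence in the single-dose primary screen is 50% or more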;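 further: 0% = DMSO with enzyme and 100% = substrate without enzyme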
Target sequence (P49327 whole entry, looked up): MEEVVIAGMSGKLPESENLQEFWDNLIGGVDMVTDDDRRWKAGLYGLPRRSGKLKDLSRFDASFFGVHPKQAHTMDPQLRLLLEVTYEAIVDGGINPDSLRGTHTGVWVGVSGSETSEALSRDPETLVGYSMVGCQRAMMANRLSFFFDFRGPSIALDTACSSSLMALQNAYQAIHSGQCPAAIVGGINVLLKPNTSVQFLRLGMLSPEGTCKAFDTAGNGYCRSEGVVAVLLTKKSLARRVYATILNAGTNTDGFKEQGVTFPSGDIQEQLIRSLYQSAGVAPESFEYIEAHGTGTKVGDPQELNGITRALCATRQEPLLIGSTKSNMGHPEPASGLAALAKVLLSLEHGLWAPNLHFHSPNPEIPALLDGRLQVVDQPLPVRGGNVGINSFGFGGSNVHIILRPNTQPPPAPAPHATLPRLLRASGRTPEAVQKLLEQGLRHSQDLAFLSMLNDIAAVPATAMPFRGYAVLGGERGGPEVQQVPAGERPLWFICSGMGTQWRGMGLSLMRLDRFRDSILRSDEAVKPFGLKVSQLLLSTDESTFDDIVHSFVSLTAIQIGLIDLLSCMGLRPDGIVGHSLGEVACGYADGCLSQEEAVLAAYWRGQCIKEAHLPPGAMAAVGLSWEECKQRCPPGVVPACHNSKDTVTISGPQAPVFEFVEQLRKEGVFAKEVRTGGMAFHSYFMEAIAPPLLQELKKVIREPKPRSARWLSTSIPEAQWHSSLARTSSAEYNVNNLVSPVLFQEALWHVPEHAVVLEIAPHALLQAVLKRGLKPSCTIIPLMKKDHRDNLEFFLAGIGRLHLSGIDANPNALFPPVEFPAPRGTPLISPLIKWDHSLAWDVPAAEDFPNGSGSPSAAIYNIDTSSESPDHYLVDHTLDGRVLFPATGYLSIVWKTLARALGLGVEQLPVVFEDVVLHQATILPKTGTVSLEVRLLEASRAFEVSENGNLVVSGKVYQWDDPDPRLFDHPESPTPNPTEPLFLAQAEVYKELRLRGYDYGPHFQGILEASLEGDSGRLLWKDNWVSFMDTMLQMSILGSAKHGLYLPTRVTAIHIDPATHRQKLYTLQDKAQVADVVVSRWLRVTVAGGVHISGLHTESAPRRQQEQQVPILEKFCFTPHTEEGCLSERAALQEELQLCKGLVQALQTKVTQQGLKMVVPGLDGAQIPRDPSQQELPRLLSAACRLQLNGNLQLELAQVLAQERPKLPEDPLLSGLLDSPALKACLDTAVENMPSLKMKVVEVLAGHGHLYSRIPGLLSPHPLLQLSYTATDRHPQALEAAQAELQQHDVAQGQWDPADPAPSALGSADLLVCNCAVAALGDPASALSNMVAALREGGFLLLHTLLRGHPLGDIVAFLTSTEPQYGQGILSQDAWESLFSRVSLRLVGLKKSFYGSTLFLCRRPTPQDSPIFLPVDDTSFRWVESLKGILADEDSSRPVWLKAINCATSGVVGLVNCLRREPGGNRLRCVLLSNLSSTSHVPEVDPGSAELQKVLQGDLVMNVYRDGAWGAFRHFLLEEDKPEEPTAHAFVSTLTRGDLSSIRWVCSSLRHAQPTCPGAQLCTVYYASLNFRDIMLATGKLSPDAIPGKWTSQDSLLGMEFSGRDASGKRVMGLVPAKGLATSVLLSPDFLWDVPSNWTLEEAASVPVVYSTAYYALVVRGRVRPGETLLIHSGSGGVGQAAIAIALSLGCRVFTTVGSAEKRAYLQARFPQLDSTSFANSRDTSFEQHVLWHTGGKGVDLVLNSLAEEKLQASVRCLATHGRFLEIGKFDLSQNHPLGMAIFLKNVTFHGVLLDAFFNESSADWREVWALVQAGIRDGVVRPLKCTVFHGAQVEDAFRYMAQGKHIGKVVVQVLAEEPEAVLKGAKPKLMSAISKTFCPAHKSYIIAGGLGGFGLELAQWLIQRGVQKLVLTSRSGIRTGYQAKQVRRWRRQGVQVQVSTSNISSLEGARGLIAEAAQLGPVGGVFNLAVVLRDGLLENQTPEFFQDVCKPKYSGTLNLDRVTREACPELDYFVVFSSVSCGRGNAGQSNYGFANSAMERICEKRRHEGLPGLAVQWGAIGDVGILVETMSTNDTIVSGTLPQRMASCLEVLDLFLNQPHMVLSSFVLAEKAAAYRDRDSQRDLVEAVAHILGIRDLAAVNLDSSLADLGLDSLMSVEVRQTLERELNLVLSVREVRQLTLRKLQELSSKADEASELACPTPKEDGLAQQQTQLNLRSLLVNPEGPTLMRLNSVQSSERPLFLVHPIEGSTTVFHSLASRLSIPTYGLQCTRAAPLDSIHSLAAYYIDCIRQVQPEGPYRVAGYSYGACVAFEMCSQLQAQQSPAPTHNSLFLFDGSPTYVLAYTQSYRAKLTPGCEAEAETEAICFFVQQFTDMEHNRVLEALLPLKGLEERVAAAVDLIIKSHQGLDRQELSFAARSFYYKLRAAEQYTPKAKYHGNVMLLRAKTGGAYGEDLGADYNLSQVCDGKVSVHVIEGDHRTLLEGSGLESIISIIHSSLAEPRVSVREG
ADAM17 inh: ADAM17 inhibition, QFRET primary screen; inhibition, % at 6.95 µM; 370,000 tested, 0.83% active; recombinant ADAM17, EDANS/DABCYL FRET peptide cleavage; AID 720648; P78536;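 active means inhibition above the mean of compounds lying between control limits plus 3 SD, set per campaign, cut at about 8.5% in these data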;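 further: 0% = DMSO-only wells as the low control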
ADAM10 inh: ADAM10 inhibition, QFRET primary screen | inhibition, % at 7 µM | recombinant ADAM10, EDANS/DABCYL FRET peptide cleavage, 3 h | AID 720582 | 370,000 tested, 0.62% active | O14672;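 active means inhibition above a per-campaign cutoff equal to the mean of compounds falling between control-based bounds plus 3 SD, cut at about 20% in these data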;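 further: 0% = DMSO wells while the 100% control is not disclosed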
ADAM10 ctr: ADAM10 inhibition, counter-screen for ADAM17 exosite hits. shares compounds with ADAM17 inh. inhibition, % at 6.95 µM. 2,900 tested, 47% active. recombinant ADAM10, EDANS/DABCYL FRET peptide cleavage, 3 h;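 active means mean inhibition over the triplicate runs exceeds the activity threshold set in the earlier primary screen, cut at about 20% in these data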;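 further: 0% = DMSO wells and 100% = marimastat wells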
ADAM17 confirm: confirmation of inhibitors of human ADAM17. shares compounds with ADAM17 inh. recombinant ADAM17, EDANS/DABCYL QFRET peptide cleavage. inhibition, % at 6.95 µM. 2,900 tested, 65% active. AID 743257;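 active means mean inhibition across replicates above the hit cutoff set in the primary screen, cut at about 8.5% in these data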;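 further: 0% = DMSO wells and 100% = marimastat wells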
* marks the source's active call; other numbers are inactive results; / = no result given. Sampled rows, rich in hits. Any-hit rate of the full collection: about 4.6%.

SMILES | proKLK7 act | NR3A LBD binder | FAS-TE inh | ADAM17 inh | ADAM10 inh | ADAM10 ctr | ADAM17 confirm
CN(C)[C@@H]1CCN(c2ccc3c(c2)O[C@@H]2CCN(C2)S3(=O)=O)C1 | 0 | / | / | -2 | -4 | / | /
O=C(Nc1ccccc1)Nc1cccc(Cl)c1Cl | 0 | 3 | 17 | 12* | 15 | 13 | 8
O=C1CSc2ccc(C(=O)N3CCCC(C(=O)N4CCN(c5ccc(F)cc5)CC4)C3)cc2N1 (stereo not given) | 0 | / | / | 4 | -12 | / | /
CCOC(=O)N1CCN(C(=O)C[C@H]2C[C@@]3(C(=O)OC)C(=C[C@H](COCc4ccccc4)O[C@@H]3C)N(Cc3ccccc3)C2=O)CC1 | 0 | / | / | 1 | 4 | / | /
COc1ccc(S[C@]2(C(=O)N3CCOCC3)CC(=O)N(C(=O)c3ccccc3)[C@@H]2c2ccc(OC)cc2)cc1 | 0 | / | / | 2 | 0 | / | /
Cc1occc1C(=O)NNC(=O)COc1ccc(Br)cc1Br | 0 | -2 | -6 | 8.8* | 12 | -5 | 2
O=C(OC12CCCN(C1)/C(=C/c1ccc(Cl)cc1)C2)c1ccccc1 (stereo not given) | 0 | / | / | 6 | 9 | / | /
COc1ccc(OC)c(Nc2ccc(Nc3cc(OC)ccc3OC)nn2)c1 | 1 | 6 | 13 | 18* | 14 | 10 | 9
CC(C)N=c1scc(-c2cccs2)n1/N=C/c1ccc(O)c(O)c1O | 0 | 6 | 11 | 9.3* | 8 | 14 | 12*
O=C(CCl)Nc1ncc(S(=O)(=O)c2ccc([N+](=O)[O-])cc2)s1 | 0 | -3 | -3 | 0 | 5 | / | /
COc1ccccc1C(=O)NCCOc1ccc(C)c(C)c1 | 0 | -4 | -8 | -1 | -14 | / | /
C=CCN1C(=O)[C@H](CC(=O)NCCCOCCCC)[C@@]2(C(=O)OCC)CCCC=C12 | 0 | / | / | 4 | 5 | / | /
C[C@H]1NS(=O)(=O)c2cccc(Cl)c2O[C@@H]1c1ccccc1 | 0 | / | / | 0 | 1 | / | /
O=C(CSc1nc(N2CCOCC2)nc(N2CCOCC2)n1)Nc1ccc([N+](=O)[O-])cc1 | 0 | 0 | 6 | -2 | -7 | / | /
CC(=O)Nc1ccc(NC2=Nc3ccccc3N3C2=Nc2c(c(C)nn2-c2ccccc2)C3c2ccccc2)cc1 (stereo not given) | 0 | 8 | 46 | 1 | 4 | / | /
CNC(=O)CC1C(=O)N(c2ccc(Cl)cc2)C(=S)N1CCc1ccc(OC)c(OC)c1 (stereo not given) | -1 | -1 | -2 | 8.7* | 13 | 14 | 7
O=C(Cc1ccc(Nc2nc3ccc(Br)cc3[nH]2)cc1)NCCc1cccs1 | 0 | 8 | -22 | 8.9* | 7 | 14 | 9.5*
COc1ccc(NC(=O)C2Cc3c(-c4ccccc4Oc4ccccc4)ccnc3O2)cc1 (stereo not given) | 0 | / | 24 | 9.6* | 18 | 18 | 7
S=C(NCCc1ccc(Cl)cc1)Nc1ccc(Cl)cc1Cl | 0 | 18* | 42 | 16* | 29* | 34* | 19*
COP(=O)(OC)C(Cc1ccccc1)NC(=O)CNC(=O)OCc1ccccc1 (stereo not given) | 0 | / | / | -3 | 1 | / | /
O=C(/C=C/c1cccs1)Nc1ccc(N2CCOCC2)c(S(=O)(=O)Nc2ccccc2Cl)c1 | -4 | 0 | 27 | 11* | 20 | 2 | 6
Nc1nc(C(c2ccccc2)c2ccccc2)cs1 | 0 | -3 | 0 | 8.7* | 20 | 6 | 4
c1ccc2c(c1)nc(NCC1CCCO1)c1nnnn12 (stereo not given) | 4 | -1 | -9 | -70 | -279 | / | /
CCn1c(CNC(=O)COc2ccc(C(C)C)cc2)nnc1SCC(=O)Nc1cc(F)ccc1C | 0 | -41 | 12 | 12* | 12 | 1 | 4
Cc1ccc(OCC(=O)O/N=C(\N)Cc2ccc(Cl)cc2)cc1 | 0 | 1 | 4 | 3 | 8 | / | /
SMILES | proKLK7 act | NR3A LBD binder | FAS-TE inh | ADAM17 inh | ADAM10 inh | ADAM10 ctr | ADAM17 confirm
C#Cc1ccc([C@@H]2C=C(C(=O)Nc3ccccc3)O[C@H](OCC)[C@H]2CCCO)cc1 | 0 | -14 | 4 | 11* | 16 | 11 | 8
COCC(C)n1c(C)cc(C(=O)CSc2nnc(Nc3ccccc3F)s2)c1C (stereo not given) | 1 | -3 | 4 | 15* | 15 | 1 | 2
Cc1cc(=O)n(Cc2ccc(OC(C)C)cc2)c(=S)[nH]1 | 0 | 0 | -4 | 10* | 7 | 14 | 9.9*
O=S(=O)(Nc1ncnc2sc3c(c12)CCC3)c1cc(F)ccc1F | 0 | -2 | -3 | -3 | -13 | / | /
COc1ccccc1C(=O)Oc1ccc(C(C)(C)C)cc1 | 0 | 3 | 23 | 3 | 16 | / | /
COc1ccc(NC(=O)C(CCCCNC(=O)OC(C)(C)C)NC2(C(=O)NCCc3c[nH]c4ccccc34)CCCCC2)cc1 (stereo not given) | / | / | / | 7 | 15 | / | /
COc1ccc(Cn2ccc3ccc(-c4ccc5ccn(C(=O)c6cccc(OC)c6)c5c4)cc32)cc1 | -20 | / | / | -4 | -31 | / | /
COC(=O)[C@]12C[C@H](CC(=O)NCC3CCCCC3)C(=O)N(Cc3ccco3)C1=C[C@H](C1CCCC1)O[C@@H]2C | 0 | / | / | 1 | 5 | / | /
CCCCN(CCCC)CCNC(=O)c1cn(C)c2ccc(S(=O)(=O)N3CCCC3)cc2c1=O | 0 | -2 | -14 | 9.4* | -5 | -6 | 2
CCn1c(CNC(=O)COc2ccc(C(C)C)cc2)nnc1SCC(=O)Nc1ccc(F)cc1 | 0 | 1 | 20 | 4 | 3 | / | /
O=C1NC[C@H](Cc2ccc(O)cc2)N(C[C@@H]2CCCN2C[C@H](Cc2ccc(O)cc2)N2C[C@H](Cc3ccccc3)N(CCc3ccccc3)C(=O)C2=O)C1=O | 0 | / | 3 | 10* | 8 | -4 | 2
Cc1cc(C(=O)COC(=O)CC2Sc3ccccc3NC2=O)c(C)n1-c1ccc(Br)cc1 (stereo not given) | -1 | -16 | 10 | 8.8* | 13 | 7 | 8
CC(C)c1cccc(-c2csc(C(O)c3ccc(F)c(F)c3)n2)c1 (stereo not given) | 0 | / | 27 | 11* | 16 | 24* | 15*
NC(=O)CC[C@H](NC(=O)c1ccc(F)cc1)C(=O)OCC(=O)NCc1ccc(F)cc1 | 0 | -1 | 0 | 10* | 4 | -4 | 4
C[C@@H]1C(=O)N2N=Cc3ccccc3[C@H]2N2N=Cc3ccccc3[C@@H]12 | 0 | / | / | -3 | -1 | / | /
CCC/C=C/c1ccc(CN2C(C(C)C)C(=O)N(Cc3cn(CCC4OCCO4)nn3)CCS2(=O)=O)cc1 (stereo not given) | 0 | / | 13 | 11* | 12 | 30* | 17*
O=C(CSC1CC(=O)N(CCc2ccccc2)C1=O)Nc1ccc(Br)cc1 (stereo not given) | -1 | -5 | 10 | 9.3* | 12 | 10 | 8
